Results taken from publication PMC5540273 (PLoS ONE, 2017).

tested on: T1, BRK; details: concentration: 1 μM,replicates: in singlicate; n = 1
T1 construct: gene PTK6
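Further: KINOMEscan kinase panel screen.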

SMILES | %Inh
CS(=O)c1ccc(-c2coc3ccc(-c4n[nH]c(=O)o4)cc23)cc1 (centres unmarked) | 0%
O=C(Nc1cccc(Oc2ccc3nccn3n2)c1)Nc1cccc(C(F)(F)F)c1 | 0%
CCNCC(Cc1ccccc1)NC(=O)c1cc(Br)c(-c2ccnc3[nH]ccc23)s1.Cl.Cl (centres unmarked) [GSK1383280] | 34%
COC(=O)Nc1nc2cc(Oc3ccc(NC(=O)Nc4cc(C(F)(F)F)ccc4Cl)cc3)ccc2[nH]1.Cl [GW697465] | 12%
COc1cc2nccc(Nc3ccc(Oc4ccccc4)cc3)c2cc1OC.Cl [GI261656] | 96.1%
Cc1ccc2c(-c3ccnc(Nc4ccc(C(F)(F)F)cc4)n3)cnn2n1 [GW819776] | 4%
O=C(Nc1ccccc1)c1cccc(Oc2ccc3nccn3n2)c1 | 0%
C[C@@H](Oc1cc(-n2cnc3cc(-c4ccncc4)ccc32)sc1C(N)=O)c1ccccc1Cl [GSK479719] | 15%
CS(=O)(=O)Nc1ccc(-c2ccnc3[nH]ccc23)cc1 [GSK993273] | 0%
NC(=O)c1ccc(-c2cc3ncnc(SCC(=O)O)c3s2)cc1 | 0%
CN(c1ccc2c(c1)nc(NCc1ccc(F)cc1)n2C)c1ccnc(Nc2ccc(CS(C)(=O)=O)cc2)n1.Cl [GW813244] | 88%
Cn1ccc2ncnc(Oc3ccc(NC(=O)Nc4cccc(C(F)(F)F)c4)c(F)c3)c21 | 0%
CCOC(=O)N1CCC(n2cnc(-c3ccc(F)cc3)c2-c2ccnc(N)n2)CC1 [SB-219952] | 0%
Cc1cccc2c(-c3ccncc3)c(-c3ccc(F)cc3)nn12.Cl [GW461487] | 0%
N#Cc1cccc(C(=O)NC2CCN(c3ccnc(Nc4ccc(F)cc4)n3)C2)c1 (centres unmarked) [GSK1379708] | 16%
Cc1n[nH]c2cc(Nc3ccnc(Nc4cccc(CN5CCOCC5)c4)n3)ccc12 [GW682569] | 47%
Cn1cc(-c2cccc3c(N)c(C(N)=O)nnc23)cn1 | 8%
Nc1nccc(-c2ccc3c(N)n[nH]c3c2)n1 [GSK1034945] | 4%
C[C@@H]1CNc2c(sc3ccc4nc(-c5ccc(O)cc5)ccc4c23)C(=O)N1 | 0%

SMILES | %Inh
COc1cccc(C2=C(Nc3cccc(Cl)c3)C(=O)NC2=O)c1 [SB-341556] | 19%
CCn1c(-c2nonc2N)nc2cncc(Br)c21 [SB-738004] | 10%
COc1cc2c(Nc3ccc(NC(=O)c4ccccc4)cc3)ncnc2cc1OCCCN1CCOCC1 [GSK301329] | 77%
O=C1NCCc2[nH]c(-c3ccncc3)cc21 | 0%
Cc1ccc(Nc2ccnc(Nc3ccc4c(c3)CS(=O)(=O)C4)n2)cc1O.Cl [GW579362] | 95%
O=C(Nc1n[nH]c2cc(-c3ccco3)ccc12)C1CC1 [SB-737447] | 0%
CN(c1cccc(CNc2nc(Nc3ccc4c(c3)CC(=O)N4)ncc2C(F)(F)F)c1)S(C)(=O)=O | 0%
Cc1ccc(C(=O)Nc2ccc(Oc3ccc4nc(NC(=O)C5CC5)cn4c3)c(F)c2)c(=O)n1-c1ccccc1 | 88%
COC(=O)c1cccc(NC(=O)NC2CCN(c3ccnc(NCc4ccc(F)cc4)n3)CC2)c1 [GSK1379860] | 10%
Cl.c1ccc(Oc2ccc(Nc3ccnc4cc(-c5ccc(CN6CCNCC6)o5)ccc34)cc2)nc1 [GW567142] | 92.7%
O=C(NCC1CC1)c1ccc(-c2cc(C(=O)NC3CC3)ccc2F)cc1 [GW810445] | 0%
C[C@@H](Oc1cc(-n2cnc3cc(-c4cnn(C)c4)ccc32)sc1C(N)=O)c1ccccc1Cl [GSK580432] | 0%
CC(C)c1nc(-c2cccc(NS(=O)(=O)c3ccccc3)c2)c(-c2ccnc(Nc3ccc4c(c3)CN(C)CC4)n2)s1 [GSK1649598] | 99.4%
C[C@@H](Oc1cc(-n2cnc3ccc(-c4ccncc4)cc32)sc1C(N)=O)c1ccccc1Cl [GSK483724] | 25%
CCn1c(-c2nonc2N)nc2cncc(CNC3CCNCC3)c21.Cl [SB-747651] | 0%
CC(C)S(=O)(=O)N1CCN(Cc2ccc3c(c2)nc(NC(=O)c2ccsc2)n3C[C@H](O)c2ccccc2)CC1 [GW635815] | 8%
COc1cc(Nc2nccc(N3CCC(NC(=O)c4cccc(C#N)c4)C3)n2)cc(OC)c1OC (centres unmarked) [GSK1379751] | 0%
Cc1ccc(CC(=O)N2CCc3cc(-c4cn(C)c5ncnc(N)c45)ccc32)cc1 [GSK2634758] | 78%

tested on: BRSK1; details: concentration: 1 μM,replicates: in singlicate; n = 1

SMILES | %Inh
CS(=O)c1ccc(-c2coc3ccc(-c4n[nH]c(=O)o4)cc23)cc1 (centres unmarked) | 0%
O=C(Nc1cccc(Oc2ccc3nccn3n2)c1)Nc1cccc(C(F)(F)F)c1 | 5%
CCNCC(Cc1ccccc1)NC(=O)c1cc(Br)c(-c2ccnc3[nH]ccc23)s1.Cl.Cl (centres unmarked) [GSK1383280] | 0%
COC(=O)Nc1nc2cc(Oc3ccc(NC(=O)Nc4cc(C(F)(F)F)ccc4Cl)cc3)ccc2[nH]1.Cl [GW697465] | 0%
COc1cc2nccc(Nc3ccc(Oc4ccccc4)cc3)c2cc1OC.Cl [GI261656] | 0%
Cc1ccc2c(-c3ccnc(Nc4ccc(C(F)(F)F)cc4)n3)cnn2n1 [GW819776] | 0%
O=C(Nc1ccccc1)c1cccc(Oc2ccc3nccn3n2)c1 | 7%
C[C@@H](Oc1cc(-n2cnc3cc(-c4ccncc4)ccc32)sc1C(N)=O)c1ccccc1Cl [GSK479719] | 58%
CS(=O)(=O)Nc1ccc(-c2ccnc3[nH]ccc23)cc1 [GSK993273] | 8%
NC(=O)c1ccc(-c2cc3ncnc(SCC(=O)O)c3s2)cc1 | 0%
CN(c1ccc2c(c1)nc(NCc1ccc(F)cc1)n2C)c1ccnc(Nc2ccc(CS(C)(=O)=O)cc2)n1.Cl [GW813244] | 0%
Cn1ccc2ncnc(Oc3ccc(NC(=O)Nc4cccc(C(F)(F)F)c4)c(F)c3)c21 | 0%
CCOC(=O)N1CCC(n2cnc(-c3ccc(F)cc3)c2-c2ccnc(N)n2)CC1 [SB-219952] | 0%
Cc1cccc2c(-c3ccncc3)c(-c3ccc(F)cc3)nn12.Cl [GW461487] | 0%
N#Cc1cccc(C(=O)NC2CCN(c3ccnc(Nc4ccc(F)cc4)n3)C2)c1 (centres unmarked) [GSK1379708] | 0%
Cc1n[nH]c2cc(Nc3ccnc(Nc4cccc(CN5CCOCC5)c4)n3)ccc12 [GW682569] | 0%
Cn1cc(-c2cccc3c(N)c(C(N)=O)nnc23)cn1 | 11%
Nc1nccc(-c2ccc3c(N)n[nH]c3c2)n1 [GSK1034945] | 41%
C[C@@H]1CNc2c(sc3ccc4nc(-c5ccc(O)cc5)ccc4c23)C(=O)N1 | 48%

SMILES | %Inh
COc1cccc(C2=C(Nc3cccc(Cl)c3)C(=O)NC2=O)c1 [SB-341556] | 11%
CCn1c(-c2nonc2N)nc2cncc(Br)c21 [SB-738004] | 0%
COc1cc2c(Nc3ccc(NC(=O)c4ccccc4)cc3)ncnc2cc1OCCCN1CCOCC1 [GSK301329] | 20%
O=C1NCCc2[nH]c(-c3ccncc3)cc21 | 0%
Cc1ccc(Nc2ccnc(Nc3ccc4c(c3)CS(=O)(=O)C4)n2)cc1O.Cl [GW579362] | 10%
O=C(Nc1n[nH]c2cc(-c3ccco3)ccc12)C1CC1 [SB-737447] | 31%
CN(c1cccc(CNc2nc(Nc3ccc4c(c3)CC(=O)N4)ncc2C(F)(F)F)c1)S(C)(=O)=O | 0%
Cc1ccc(C(=O)Nc2ccc(Oc3ccc4nc(NC(=O)C5CC5)cn4c3)c(F)c2)c(=O)n1-c1ccccc1 | 0%
COC(=O)c1cccc(NC(=O)NC2CCN(c3ccnc(NCc4ccc(F)cc4)n3)CC2)c1 [GSK1379860] | 0%
Cl.c1ccc(Oc2ccc(Nc3ccnc4cc(-c5ccc(CN6CCNCC6)o5)ccc34)cc2)nc1 [GW567142] | 0%
O=C(NCC1CC1)c1ccc(-c2cc(C(=O)NC3CC3)ccc2F)cc1 [GW810445] | 0%
C[C@@H](Oc1cc(-n2cnc3cc(-c4cnn(C)c4)ccc32)sc1C(N)=O)c1ccccc1Cl [GSK580432] | 82%
CC(C)c1nc(-c2cccc(NS(=O)(=O)c3ccccc3)c2)c(-c2ccnc(Nc3ccc4c(c3)CN(C)CC4)n2)s1 [GSK1649598] | 24%
C[C@@H](Oc1cc(-n2cnc3ccc(-c4ccncc4)cc32)sc1C(N)=O)c1ccccc1Cl [GSK483724] | 24%
CCn1c(-c2nonc2N)nc2cncc(CNC3CCNCC3)c21.Cl [SB-747651] | 4%
CC(C)S(=O)(=O)N1CCN(Cc2ccc3c(c2)nc(NC(=O)c2ccsc2)n3C[C@H](O)c2ccccc2)CC1 [GW635815] | 0%
COc1cc(Nc2nccc(N3CCC(NC(=O)c4cccc(C#N)c4)C3)n2)cc(OC)c1OC (centres unmarked) [GSK1379751] | 0%
Cc1ccc(CC(=O)N2CCc3cc(-c4cn(C)c5ncnc(N)c45)ccc32)cc1 [GSK2634758] | 2%
